Measurements from PubChem BioAssay (NCI).
“And” between values parts separate entries of the source, which are not always exact repeats. Equal values may be shown once. Compounds without any hit were thinned out: in the full panel of roughly 79,000, 15% have a hit. A structure can be active in one record and inactive in another. The source made the active and inactive calls. Rule as the data show it: active = growth inhibition above about 70%; inactive = the rest.

Columns and labels:
[1] = NCI Yeast Anticancer Drug Screen. Data for the rad50 strain (AID 155);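 also: 0% = growth of vehicle-only cultures of the same strain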; settings: S. cerevisiae rad50 strain growth inhibition; at 50.0 µM; stronger effect = higher value
In short: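 Inhibition values express reduced yeast growth in compound-treated cultures relative to vehicle-treated controls.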

[2] = NCI Yeast Anticancer Drug Screen. Data for the mec2-1 strain (AID 157); settings: S. cerevisiae mec2-1 strain, at 50.0 µM, stronger effect = higher value
In short: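 Readout is yeast growth inhibition, normalised to vehicle-treated controls, in the mec2-1 strain exposed to compound.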

[3] = NCI Yeast Anticancer Drug Screen. Data for the sgs1 mgt1 strain (AID 161);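 also: 0% = growth of cultures given vehicle only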; settings: S. cerevisiae sgs1 mgt1 strain, at 50.0 µM, stronger effect = higher value
In short: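 This yeast growth screen uses a strain with defined DNA-repair lesions; compound-treated growth is compared with vehicle-treated growth.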

[4] = NCI Yeast Anticancer Drug Screen. Data for the cln2 rad14 strain (AID 165);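 also: 0% = growth equal to vehicle treated cultures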; settings: S. cerevisiae cln2 rad14 strain, at 50.0 µM, stronger effect = higher value
In short: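 Relative to vehicle controls, growth inhibition of compound-treated cln2 rad14 yeast was recorded.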

[5] = NCI Yeast Anticancer Drug Screen. Data for the bub3 strain (AID 167); settings: S. cerevisiae bub3 mutant strain, at 50.0 µM, stronger effect = higher value
In short: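 Steps: expose the mutant yeast strain to compound; grow alongside vehicle-treated cultures; measure growth; express inhibition against the vehicle cultures.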

[6] = NCI Yeast Anticancer Drug Screen. Data for the mlh1 rad18 strain (AID 175); settings: S. cerevisiae mlh1 rad18 strain growth inhibition; at 50.0 µM; stronger effect = higher value
In short: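 Test agents were incubated with a yeast strain of defined genotype (DNA damage repair defect). Inhibition of growth was derived by comparison with vehicle-exposed cultures.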

Measured: growth inhibition

CC(C)c1ccc2c(c1)CC[C@H]1[C@](C)(C#N)CCC[C@]21C
inactive: [1] 1.1% and 0.25% | [2] -20.8% and -11.4% | [3] 0.6% and -17.2% | [4] -28.4% and -20.4% | [5] 1.25% and 13.2% | [6] 9.85% and 34.7%

CCOC(=O)C(OC1OC(C(=O)OC)C(OC(C)=O)C(OC(C)=O)C1OC(C)=O)c1ccccc1 (configuration not stated)
inactive: [1] -10.2% and -20.9% | [2] -5.7% and -8.3% | [3] -13.2% and -11.8% | [4] 0.5% and -29.8% | [5] -6.85% and -17.8% | [6] -33.1% and -35.5%

Cn1cc(NC(=O)c2cc(NC(=O)c3cc(NC=O)cn3C)cn2C)cc1C(=O)NCCC(=N)N
5.1% (inactive) and 89.8% (active): [1]
6.75% (inactive) and 91.5% (active): [2]
-2.2% (inactive) and 91.7% (active): [3]
-1.75% (inactive) and 91.3% (active): [5]
12.9% (inactive) and 90% (active): [6]
22.9% (inactive) and 88.5% (active): [4]

CCC(C(=O)O)c1ccccc1 (configuration not stated)
inactive: [1] 10.7% and 12.6% | [2] 5.4% and 3.95% | [3] 9.4% and 1.25% | [4] -12.2% and -29.8% | [5] -19.6% and -1.9% | [6] 22.4% and 2.4%

C/C(=N\O)c1ccccc1
inactive: [1] -11.2% and 18.9% | [2] -20.4% and -5.5% | [3] -3.5% and 13% | [4] 2.8% and -13.4% | [5] 8.3% and -2.6% | [6] -19.9% and 14.5%

CC(CCC(C)C(=O)O)C(=O)O (configuration not stated)
inactive: [1] -10.1% and 40.4% | [2] -12.8% and 9.8% | [3] -2.05% and 15.4% | [4] 12.2% and 13% | [5] -15.1% and 22.6% | [6] -0.25% and 27.9%

Cc1ccc(N=Nc2c(O)ccc3cc(S(=O)(=O)O)ccc23)cc1
inactive: [1] 50.9% and 4.8% | [2] -15.5% and -2.8% | [3] 9.8% and 5.85% | [4] -6.85% and -6.7% | [5] -32.6% and 8.05% | [6] 22.8% and 9.35%

COc1cc(C2c3cc4c(cc3C(OC(=O)c3ccc[n+](C)c3)C3COC(=O)C23)OCO4)cc(OC)c1OC (configuration not stated)
inactive: [1] -16.2% and -3.1% | [2] -11.3% and 8.1% | [3] -11.3% and 2.3% | [4] -17.5% and -1.65% | [5] 13.1% and 41.8% | [6] 5.45% and 9.45%

NC(N)=S
inactive: [1] -10.2% and 7% | [2] -2.4% and -11.8% | [3] -6.1% and 9% | [4] 32.8% and 1.9% | [5] 3.75% and 3.8% | [6] 0.35% and -9.45%

CN(C)C=C(S(C)(=O)=O)S(C)(=O)=O
inactive: [1] 10.2% and -24.7% | [2] -2.05% and -9.9% | [3] 20.1% and -9.85% | [4] -17.5% and 4.25% | [5] 5.8% and 14.9% | [6] 9.1% and -14.8%

O=C1C(Br)CCCCCCCCCC1Br (configuration not stated)
inactive: [1] -26.2% and 45% | [2] -6.4% and 11.2% | [3] 4.05% and 50% | [4] -3.1% and 22.9% | [5] -12.3% and 24.4% | [6] 0.9% and 36.4%

O=C(Oc1ccc(Br)cc1)c1ccccc1
inactive: [1] 0.75% and 5.6% | [2] -12.8% and -7.05% | [3] -4.35% and -0.05% | [4] -13.9% and -27.1% | [5] 30.9% and 13.7% | [6] -6.1% and 29.4%

CN(C)CC1COC2Cc3ccccc3C1O2 (configuration not stated)
inactive: [1] -43.2% and -0.75% | [2] -22.1% and -20.2% | [3] -17.2% and -1.65% | [4] -46.1% and 20.9% | [5] -19.1% and 21.5% | [6] -29.3% and 1.95%

CC(=O)Nc1cccc(N)c1
inactive: [1] 8.05% and 12.3% | [2] -12% and 6.65% | [3] 0.35% and -3.95% | [4] 5.4% and -40.4% | [5] 5.1% and 0.7% | [6] 9.6% and -1.3%

OC1C2COC(O2)C(O)C1O (configuration not stated)
inactive: [1] -0.4% and -29.9% | [2] -5.45% and -7.65% | [3] 7.4% and -6.7% | [4] -16.2% and -35% | [5] -1.5% and 5.9% | [6] 7.05% and -18.7%

CC(=O)Nc1cccc2c1C(=O)OC2=O
inactive: [1] 8.65% and 1.9% | [2] -3.9% and -0.15% | [3] 5.05% and -16.7% | [4] -6.3% and -20.6% | [5] -1.9% and -0.8% | [6] -8.1% and -4.7%

Oc1ccccc1CNCc1ccccc1O
inactive: [1] -6.65% and -16.2% | [2] -13.5% and -2.7% | [3] -5.5% and -33% | [4] 23.8% and -28.1% | [5] 0.5% and -28.2% | [6] -1.05% and 3.55%

NNS(=O)(=O)c1ccc(Cl)cc1
inactive: [1] -3.5% and 13.2% | [2] -19.1% and 2.45% | [3] -5.45% and 6.6% | [4] 13.4% and -4.4% | [5] 22.9% and 9.8% | [6] -8.3% and 7%

Cc1c2cc(O)c(=O)cc-2oc2cc(O)c(O)cc12
inactive: [1] 45.9% and 30.5% | [2] 29.6% and 6.2% | [3] 36.1% and 50.1% | [4] 20.9% and 31.9% | [5] 36.7% and 47.6% | [6] 40.1% and 34.9%

COc1c2c(cc(O)c1C(C)=O)OC(C)(C)C=C2
inactive: [1] -4.8% and 16.6% | [2] -37.5% and -36.5% | [3] -11.6% and 16% | [4] -14.9% and 11.6% | [5] -12.1% and 18.1% | [6] -15% and 5.85%

C=CCOC(=O)C(C)OC(=O)C(C)O (configuration not stated)
inactive: [1] 35.3% and 15.3% | [2] 11.8% and 10.6% | [3] 13.6% and -3.75% | [4] 11.6% and -4% | [5] 6.85% and -0.4% | [6] 9.85% and 1.9%

CC(CCC(=O)O)C1CCC2C3C(O)CC4CC(O)CCC4(C)C3CC(O)C12C (configuration not stated)
inactive: [1] 42.7% and 3.65% | [2] 46.2% and -12.6% | [3] 45.4% and -17.3% | [4] 47.6% and 0.9% | [5] 46.7% and -9.35% | [6] 35.9% and 14.2%
